Reference: PubChem BioAssay (EPA / NIEHS)
Where “and” joins values, the source holds several entries; their conditions need not be identical. Identical values can stand only once. Results filed as inconclusive are left out. More than one record can exist for a structure, and the calls need not agree. Calls of active or inactive are those of the source. The calls were made as follows: active = hit-call score of the fitted dose curve at least 0.9, where 1 is the maximum; inconclusive = response in the unintended direction; inactive = score below 0.9.

molecular target: Cellular tumor antigen p53 (Homo sapiens) (UniProt P04637); test: TOX21_p53_BLA_p3_ratio: Tox21 HCT-116 p53 Agonism Beta-lactamase Assay, Ratio, Phase 3 (AID 2283596)
Sequence (P04637 whole entry, looked up, the tested form may be a part): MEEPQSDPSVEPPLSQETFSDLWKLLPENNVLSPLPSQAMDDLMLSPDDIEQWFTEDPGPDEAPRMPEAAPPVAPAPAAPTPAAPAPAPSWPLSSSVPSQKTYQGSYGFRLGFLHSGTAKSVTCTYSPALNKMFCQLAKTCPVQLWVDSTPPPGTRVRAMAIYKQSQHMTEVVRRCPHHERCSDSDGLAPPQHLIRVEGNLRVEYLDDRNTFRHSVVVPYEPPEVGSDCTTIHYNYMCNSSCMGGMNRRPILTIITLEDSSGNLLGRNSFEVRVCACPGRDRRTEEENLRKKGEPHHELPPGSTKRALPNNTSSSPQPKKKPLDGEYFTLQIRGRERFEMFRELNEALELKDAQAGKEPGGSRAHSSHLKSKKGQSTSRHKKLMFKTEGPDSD
Excerpt: TOX21_p53_BLA_p3 is a cell-based, single-readout assay that uses HCT116, a human intestinal cell line, […] in a 1536-well plate.TOX21_p53_BLA_p3_ratio is an assay readout measuring reporter gene via receptor activity and designed using inducible reporter (beta lactamase induction) detected with GAL4 b-lactamase reporter gene. The signal is derived from the ratio of cleaved (ch2) to uncleaved (ch1) reporter gene substrate used as the measure of target activity.Data from the assay component TOX21_p53_BLA_p3_ratio was analyzed into 1 assay endpoint. This assay endpoint, TOX21_p53_BLA_p3_ratio, was analyzed in the positive analysis fitting direction relative to DMSO as the negative control and baseline of activity. Using a type of inducible reporter, gain-of-signal activity can be used to understand changes in the reporter gene as they relate to the gene TP53. Furthermore, this assay endpoint can be referred to as a primary readout, because this assay has produced multiple assay endpoints where this ratio serves a reporter gene function to understand target activity. To generalize the intended target to other relatable targets, this assay endpoint is annotated to the DNA binding intended target family, where the subfamily is tumor suppressor.
Thawing Method: Place 14 mL of pre-warmed thaw medium into a 15 mL of conical tub. Remove the vial of cells to be thawed from liquid nitrogen and thaw rapidly by placing at 37C in a water bath with gentle agitation for 1-2 minutes. Decontaminate the vial by wiping with 70% ethanol before opening in a biological safety cabinet. Transfer the vial contents drop-wise into 14 mL of thaw medium in a sterile 15-mL conical tub. Centrifuge cells at 900 rpm for 4 minutes and resuspend in thaw medium. Transfer contents to the T75 tissue culture flask containing Thaw Medium and place flask in a humidified 37C/5% CO2 incubator. Switch to growth medium at first passage.Propagation Method: Aspirate medium, rinse once in DPBS, add 0.25% Trypsin/EDTA and swirl to coat the cell evenly. Add an equal volume of Growth Medium to inactivate Trypsin after 2-3 minutes incubation at 37C. Centrifuge cells at 900 rpm for 4 minutes and resuspend in growth medium. Cell should be passage or fed at least twice a week.Assay Protocol: Harvest cells from culture in growth medium and resuspend in assay medium. 2.2 Dispense 4000 cells/5 uL/well into 1536-well black/clear bottom plates using a Multidrop dispenser. After the cells were incubated at 37C for 5 hours, 23 nL of compounds dissolved in DMSO were transferred to the assay plate by a PinTool resulting in a 217-fold dilution. Incubate the plates for 16 hours at 37C, 5% CO2. Add 1 uL of 6X LiveBLAzer FRET B/G (CCF4-AM) Substrate Mixture to each well using a BioRAPTR dispenser and incubate the plates at room temperature for 2 hours. Measure fluorescence intensity at 460 and 530 nm emission and 405 nm excitation by an Envision detector. Data is expressed as the ratio of 460nm/530nm emissions. Add 4 uL of Cell-titer Glo to each well using BioRAPTR and incubate the plates at room temperature for 2 hours. Measure fluorescence intensity by a VewLux plate reader.

| Compound | outcome | AC50 |
| --- | --- | --- |
| CCCCCCCCO | inactive | – |
| COC(=O)c1ccccc1O | inactive | – |
| CCCCCCc1ccc(O)cc1O | inactive | 63.9 µM (active) |
| O=P(OC(CCl)CCl)(OC(CCl)CCl)OC(CCl)CCl | inactive | – |
| O=C(CCCCCCCCc1cccnc1)N1CCC(C=C(c2ccccc2)c2ccccc2)CC1 | – | 43.2 µM (active) |
| CC[C@H]1OC(=O)[C@H](C)[C@@H](O[C@H]2C[C@@](C)(OC)[C@@H](O)[C@H](C)O2)[C@H](C)[C@@H](O[C@@H]2O[C@H](C)C[C@H](N(C)C)[C@H]2O)[C@](C)(O)C[C@@H](C)C(=O)[C@H](C)[C@@H](O)[C@]1(C)O | inactive | – |
| C1N2CN3CN1CN(C2)C3 | inactive | – |
| O=C1CCC(N2C(=O)c3ccccc3C2=O)C(=O)N1 (stereo not given) | inactive | – |
| CCOC(=O)COc1ccc2c(c1)CC(NCC(O)c1cccc(Cl)c1)CC2 (stereo not given) | inactive | – |
| COc1ccc(/C=C/S(=O)(=O)NC(=O)c2ccc(C)cc2Cl)cc1 | – | 29 µM (active) |
| COc1cccc(-c2ccc(/C=C\CN3CCCCCC3)cc2Cl)c1 | inactive | – |
| CC[C@H]1CC[C@H](NCc2cc3c(cc2OC)[C@H]2C[C@H]2C(=O)N3C)[C@H](c2ccccc2)N1 | – | 13.3 µM (active) |
| CCOC(=O)c1ccc(C2CCC(NC[C@H](O)COc3ccc(O)c(NS(C)(=O)=O)c3)CC2)cc1 (stereo not given in full) | inactive | – |
| O=C(OC[C@H]1O[C@@H](OC(=O)c2cc(O)c(O)c(OC(=O)c3cc(O)c(O)c(O)c3)c2)[C@H](OC(=O)c2cc(O)c(O)c(OC(=O)c3cc(O)c(O)c(O)c3)c2)[C@@H](OC(=O)c2cc(O)c(O)c(OC(=O)c3cc(O)c(O)c(O)c3)c2)[C@@H]1OC(=O)c1cc(O)c(O)c(OC(=O)c2cc(O)c(O)c(O)c2)c1)c1cc(O)c(O)c(OC(=O)c2cc(O)c(O)c(O)c2)c1 | – | 11.2 µM (active) and 5.34 µM (active) |
| Cc1ccc(C)c(O)c1 | inactive | – |
| CC(C)=CCC/C(C)=C\CO | inactive | – |
| On1ccccc1=S | inactive | – |
| Nc1ccc(Nc2ccccc2)cc1 | inactive | – |
| Cn1cnc([N+](=O)[O-])c1Sc1ncnc2nc[nH]c12 | – | 30 µM (active) and 33.1 µM (active) |
| CCCCCCCCCCCCCCCO | inactive | – |

| Compound | outcome | AC50 |
| --- | --- | --- |
| Oc1ccc2c(c1)-c1ccccc1C2 | inactive | – |
| Nc1cccc(N)c1 | inactive | – |
| Cc1[nH]cnc1C[C@H]1CCc2c(C)c3ccccc3n2C1=O | – | 63.9 µM (active) |
| CC(=O)c1ccc2c(c1)[C@H](NC(=O)c1ccc(F)cc1)[C@@H](O)C(C)(C)O2 | inactive | – |
| O=C(O)c1cc(N=Nc2ccc(S(=O)(=O)Nc3ccccn3)cc2)ccc1O | inactive | – |
| O=c1n(CC2CO2)c(=O)n(CC2CO2)c(=O)n1CC1CO1 (stereo not given) | – | 26.8 µM (active) and 19.6 µM (active) |
| CCOc1cccc(-n2cc(C(=O)N3CCN(c4cc(C(=O)O)c5ccccc5c4)CC3)nc2-c2ccc(C)cc2)c1 | – | 41.7 µM (active) |
| COC(=O)CC(=O)OC | inactive | – |
| COC(=O)c1c(Cl)c(Cl)c(C(=O)OC)c(Cl)c1Cl | inactive | – |
| Cc1ccc(O)cc1 | inactive | – |
| O=c1[nH]c2ccc(S(=O)CCN3CCC(Cc4ccc(F)cc4)CC3)cc2o1 (stereo not given) | inactive | – |
| CCOCCOCCOCCO | inactive | – |
| CC(C)CCCCCCCOC(=O)CCCCC(=O)OCCCCCCCC(C)C | inactive | – |
| C[C@](N)(Cc1ccc(O)c(O)c1)C(=O)O | inactive | – |
| CCCC(=O)OCC | inactive | – |
| CC(C)CC(C)(O)C#CC(C)(O)CC(C)C (stereo not given) | inactive | – |
| O=C(O)c1cccc(Oc2ccccc2)c1 | inactive | – |
| CC1=CC(=O)CC(C)(C)C1 | inactive | – |
| Cc1ccc(S(=O)(=O)O)cc1C | inactive | – |
